In PubChem BioAssay (NCI):
The panel holds about 83,000 compounds, 20% with a hit somewhere; the sample as a whole holds those more often.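 48-hour exposure, single concentration, 96-well plates; percent growth endpoint where 0 means no net growth. Active: below 10.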 A number with no mark means an inactive call. Activity calls are given as the source filed them.

What was measured:
Assay in all cases: NCI-60 one-dose screen, 48 h (100 = growth as untreated, 0 = no growth, -100 = all killed)
Settings in all cases: 10 µM unless noted
T-47D breast = tested on: T-47D breast
BT-549 breast = tested on: BT-549 breast
MDA-MB-435 melanoma = tested on: MDA-MB-435 melanoma
SW-620 colon = tested on: SW-620 colon
MCF7 breast = tested on: MCF7 breast
HCT-116 colon = tested on: HCT-116 colon
HCC-2998 colon = tested on: HCC-2998 colon
KM12 colon = tested on: KM12 colon

COc1cc(NC(N)=NCCC(C)(C)Oc2ccc(C(F)(F)F)cc2)ncc1C#N
growth (T-47D breast): -44.6% (active)
growth (BT-549 breast): 40.4%
growth (MDA-MB-435 melanoma): -91.2% (active)
growth (SW-620 colon): -79% (active)
growth (MCF7 breast): -71.1% (active)
growth (HCT-116 colon): -88.4% (active)
growth (HCC-2998 colon): -86.6% (active)
growth (KM12 colon): -51.7% (active)

Cn1ccc(=O)c(S(N)(=O)=O)c1
growth (T-47D breast): 93.9%
growth (BT-549 breast): 82%
growth (MDA-MB-435 melanoma): 103%
growth (SW-620 colon): 105%
growth (MCF7 breast): 111%
growth (HCT-116 colon): 102%
growth (HCC-2998 colon): 102%
growth (KM12 colon): 103%

COc1cc(-c2nc(-c3nc4ccc(Cl)cc4[nH]3)cc3c2[nH]c2ccccc23)cc(OC)c1OC
growth (T-47D breast): 54.2%
growth (BT-549 breast): 70.8%
growth (MDA-MB-435 melanoma): 75.5%
growth (SW-620 colon): 96.2%
growth (MCF7 breast): 47.9%
growth (HCT-116 colon): 58.7%
growth (HCC-2998 colon): 68.7%
growth (KM12 colon): 71%

O=C1/C(=C/c2ccccc2)Oc2ccc(O)c(I)c21
growth (T-47D breast): 77.5%
growth (BT-549 breast): 84.3%
growth (MDA-MB-435 melanoma): 103%
growth (SW-620 colon): 95.5%
growth (MCF7 breast): 54.8%
growth (HCT-116 colon): 98.2%
growth (HCC-2998 colon): 114%
growth (KM12 colon): 98.8%

C=COC(=O)CCCCCCCCC
growth (T-47D breast): 110%
growth (BT-549 breast): 108%
growth (MDA-MB-435 melanoma): 106%
growth (SW-620 colon): 99.1%
growth (MCF7 breast): 101%
growth (HCT-116 colon): 109%
growth (HCC-2998 colon): 101%
growth (KM12 colon): 106%

CCCCOc1ccc(/C=C2/SC(N3CCCC3)=NC2=O)cc1
growth (T-47D breast): 65.9%
growth (BT-549 breast): 90.9%
growth (MDA-MB-435 melanoma): 95.6%
growth (SW-620 colon): 99.9%
growth (MCF7 breast): 107%
growth (HCT-116 colon): 92.2%
growth (HCC-2998 colon): 109%
growth (KM12 colon): 99.5%

CC(C)CSc1nc(NN)c(C#N)c(-c2ccc(F)cc2)n1
growth (T-47D breast): 66.7%
growth (BT-549 breast): 85.3%
growth (MDA-MB-435 melanoma): 78.9%
growth (SW-620 colon): 91.9%
growth (MCF7 breast): 73.8%
growth (HCT-116 colon): 68.9%
growth (HCC-2998 colon): 54.4%
growth (KM12 colon): 58.1%

O=C1/C(=C/c2ccc(Cl)cc2)CN(C(=O)CCN2CCC(=NO)CC2)C/C1=C\c1ccc(Cl)cc1
growth (T-47D breast): -37.2% (active)
growth (BT-549 breast): -88% (active)
growth (MDA-MB-435 melanoma): -94.7% (active)
growth (SW-620 colon): -61.1% (active)
growth (MCF7 breast): -53.3% (active)
growth (HCT-116 colon): -48% (active)
growth (HCC-2998 colon): -76.1% (active)
growth (KM12 colon): -86.1% (active)

COc1ccc(-c2c(N)n[nH]c2-c2cc3c(c(OC)c2OC)OCO3)cc1
growth (T-47D breast): 106%
growth (BT-549 breast): 101%
growth (MDA-MB-435 melanoma): 106%
growth (SW-620 colon): 101%
growth (MCF7 breast): 101%
growth (HCT-116 colon): 94.1%
growth (HCC-2998 colon): 106%
growth (KM12 colon): 99.9%

CN(C)CCOC(=O)Nc1ccccc1Cl
growth (T-47D breast): 112%
growth (BT-549 breast): 99.3%
growth (MDA-MB-435 melanoma): 105%
growth (SW-620 colon): 109%
growth (MCF7 breast): 103%
growth (HCT-116 colon): 103%
growth (HCC-2998 colon): 111%
growth (KM12 colon): 112%

CCN1CCN(c2nc(NNC(=O)c3ccccc3)nc(N3CCN(C(c4ccccc4)c4ccccc4)CC3)n2)CC1
growth (T-47D breast): 40.7%
growth (BT-549 breast): 79.1%
growth (MDA-MB-435 melanoma): 60.2%
growth (SW-620 colon): 5.78% (active)
growth (MCF7 breast): 28.9%
growth (HCT-116 colon): 20.2%
growth (HCC-2998 colon): 31.7%
growth (KM12 colon): 58.4%

Cc1nn(-c2ccc(Cl)cc2)c2ncnc(N/N=C/c3cccc([N+](=O)[O-])c3)c12
growth (T-47D breast): 101%
growth (BT-549 breast): 106%
growth (MDA-MB-435 melanoma): 97.1%
growth (SW-620 colon): 88.9%
growth (MCF7 breast): 103%
growth (HCT-116 colon): 104%
growth (HCC-2998 colon): 94.8%
growth (KM12 colon): 66.5%

CCCCCCCC[C@@H](O)CC(=O)N[C@@H](CC(N)=O)C(=O)N[C@@H](CCC(N)=O)C(=O)N[C@@H](CC(=O)c1cc(C)cc(O)c1C(=O)c1c(O)cccc1O)CC(C)C
growth (T-47D breast): -3.58% (active)
growth (BT-549 breast): -1.45% (active)
growth (MDA-MB-435 melanoma): -39.6% (active)
growth (SW-620 colon): 18.3%
growth (MCF7 breast): 29.9%
growth (HCT-116 colon): -9.35% (active)
growth (HCC-2998 colon): -72.6% (active)
growth (KM12 colon): 1.64% (active)

O=C1C2(c3ccccc3)C(c3ccccc3)=C(c3ccccc3)C1(c1ccccc1)C1CC=CC12 (stereo not given)
growth (T-47D breast): 68.3%
growth (BT-549 breast): 99.4%
growth (MDA-MB-435 melanoma): 92.9%
growth (SW-620 colon): 93.8%
growth (MCF7 breast): 82.8%
growth (HCT-116 colon): 76%
growth (HCC-2998 colon): 87.7%
growth (KM12 colon): 80%

COc1c2occc2c(OC)c2c(=O)c(-c3cc(-c4ccc(F)cc4)c(C#N)c(N)n3)c(C)oc12
growth (T-47D breast): 30.7%
growth (BT-549 breast): 63.7%
growth (MDA-MB-435 melanoma): 63.1%
growth (SW-620 colon): 42.3%
growth (MCF7 breast): 13.4%
growth (HCT-116 colon): 9.9% (active)
growth (HCC-2998 colon): 69.3%
growth (KM12 colon): 46.2%

COP(=O)(OC)/C(=N\NS(=O)(=O)c1ccc(C)cc1)c1ccccc1
growth (T-47D breast): 94.7%
growth (BT-549 breast): 125%
growth (MDA-MB-435 melanoma): 106%
growth (SW-620 colon): 105%
growth (MCF7 breast): 88.6%
growth (HCT-116 colon): 103%
growth (HCC-2998 colon): 102%
growth (KM12 colon): 103%

COc1ccc(-c2ccc(-c3ccc(C(=N)N)cn3)s2)cc1OC
growth (T-47D breast): 84.6%
growth (BT-549 breast): 94.4%
growth (MDA-MB-435 melanoma): 103%
growth (SW-620 colon): 90.3%
growth (MCF7 breast): 84.9%
growth (HCT-116 colon): 80.2%
growth (HCC-2998 colon): 109%
growth (KM12 colon): 95.9%

COc1ccc(OC)c(/C=C2\Oc3cc(OCCCN4CCCC4)ccc3C2=O)c1
growth (T-47D breast): 92.6%
growth (BT-549 breast): 87.9%
growth (MDA-MB-435 melanoma): 91.2%
growth (SW-620 colon): 55.9%
growth (MCF7 breast): 55.7%
growth (HCT-116 colon): 46.1%
growth (HCC-2998 colon): 87.3%
growth (KM12 colon): 73.6%

NC(=O)c1c(NC(=S)Nc2ccc(OC(F)(F)F)cc2)sc2c1CCC1(C2)OCCO1
growth (T-47D breast): 86%
growth (BT-549 breast): 93.8%
growth (MDA-MB-435 melanoma): 81.6%
growth (SW-620 colon): 92.9%
growth (MCF7 breast): 90.1%
growth (HCT-116 colon): 98.2%
growth (HCC-2998 colon): 102%
growth (KM12 colon): 94.6%

N=C(N)c1ccc(-c2ccc(-c3cncc4ccccc34)s2)cc1F
growth (T-47D breast): -63.3% (active)
growth (BT-549 breast): 89.5%
growth (MDA-MB-435 melanoma): -90.5% (active)
growth (SW-620 colon): -62.1% (active)
growth (MCF7 breast): -68.6% (active)
growth (HCT-116 colon): -87.8% (active)
growth (HCC-2998 colon): -98.2% (active)
growth (KM12 colon): -89.4% (active)

O=[N+]([O-])c1ccc(OCCCOc2ccccc2)cc1
growth (T-47D breast): 110%
growth (BT-549 breast): 93.1%
growth (MDA-MB-435 melanoma): 99%
growth (SW-620 colon): 107%
growth (MCF7 breast): 93%
growth (HCT-116 colon): 97.4%
growth (HCC-2998 colon): 101%
growth (KM12 colon): 101%

OCCCCCCNc1ncnc2cc(Cl)ccc12
growth (T-47D breast): 72%
growth (BT-549 breast): 87.1%
growth (MDA-MB-435 melanoma): 109%
growth (SW-620 colon): 103%
growth (MCF7 breast): 97.8%
growth (HCT-116 colon): 81.9%
growth (HCC-2998 colon): 106%
growth (KM12 colon): 99.7%

N/C(=N\C(N)=N\c1nc2ccccc2s1)c1ccncc1
growth (T-47D breast): 65.4%
growth (BT-549 breast): 61.7%
growth (MDA-MB-435 melanoma): 1.82% (active)
growth (SW-620 colon): 35.2%
growth (MCF7 breast): 42.4%
growth (HCT-116 colon): 47.7%
growth (HCC-2998 colon): 79.1%
growth (KM12 colon): 52.1%

Cc1csc(NC(c2ccccc2)c2c(C)nc3ccccn23)n1 (stereo not given)
growth (T-47D breast): 86.9%
growth (BT-549 breast): 97%
growth (MDA-MB-435 melanoma): 102%
growth (SW-620 colon): 96.3%
growth (MCF7 breast): 94.6%
growth (HCT-116 colon): 91%
growth (HCC-2998 colon): 105%
growth (KM12 colon): 99.8%

CC(C)(C)n1cc(-c2ccnc(NCCCNS(=O)(=O)c3ccccc3)c2)c(-c2cccc(O)c2)n1
growth (T-47D breast): 23.8%
growth (BT-549 breast): 47.4%
growth (MDA-MB-435 melanoma): 54.8%
growth (SW-620 colon): 14.5%
growth (MCF7 breast): 25.1%
growth (HCT-116 colon): 36.8%
growth (HCC-2998 colon): 18.5%
growth (KM12 colon): 26.9%

N/C(=N\S(=O)(=O)c1ccccc1)Nc1nc2ccccc2s1
growth (T-47D breast): 75.9%
growth (BT-549 breast): 95.5%
growth (MDA-MB-435 melanoma): 101%
growth (SW-620 colon): 99.6%
growth (MCF7 breast): 90.6%
growth (HCT-116 colon): 97.5%
growth (HCC-2998 colon): 107%
growth (KM12 colon): 93%

Nc1cccc(Cl)c1N
growth (T-47D breast): 54.6%
growth (BT-549 breast): 97.6%
growth (MDA-MB-435 melanoma): 106%
growth (SW-620 colon): 101%
growth (MCF7 breast): 39.6%
growth (HCT-116 colon): 100%
growth (HCC-2998 colon): 84.2%
growth (KM12 colon): 99.5%

C=C1C(=O)O[C@H]2[C@H]1CC/C(Cn1cc(CNC(=O)/C=C/c3c[nH]c4ccccc34)nn1)=C\CC[C@@]1(C)O[C@@H]21
growth (T-47D breast): 107%
growth (BT-549 breast): 112%
growth (MDA-MB-435 melanoma): 83.9%
growth (SW-620 colon): 49.9%
growth (MCF7 breast): 42%
growth (HCT-116 colon): 63.8%
growth (HCC-2998 colon): 118%
growth (KM12 colon): 98%

Cc1ccc(-c2csc(NC(=O)CCCCl)n2)cc1
growth (T-47D breast): 77.2%
growth (BT-549 breast): 98.1%
growth (MDA-MB-435 melanoma): 103%
growth (SW-620 colon): 107%
growth (MCF7 breast): 90.7%
growth (HCT-116 colon): 98.6%
growth (HCC-2998 colon): 103%
growth (KM12 colon): 95%

COc1ccc(C2CC(c3ccc(OC)cc3OC)=NN2c2ccc(S(N)(=O)=O)cc2)cc1 (stereo not given)
growth (T-47D breast): 63.9%
growth (BT-549 breast): 76.7%
growth (MDA-MB-435 melanoma): 103%
growth (SW-620 colon): 101%
growth (MCF7 breast): 86%
growth (HCT-116 colon): 62.8%
growth (HCC-2998 colon): 121%
growth (KM12 colon): 86.4%
